Assay results taken from the supplement of paper PMC7156485.
± gives the standard deviation of the averaged measurements.

Tested on: HCC1569
Assay: cell number relative to DMSO (% of DMSO); higher = more cells (less growth inhibition / toxicity)
Conditions: concentration: 10 µM; 24 h
Method in brief: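 Cell number or H1.0 nuclear intensity appears as percent of the plate control, based on the median of replicates. Measurements came from HCC1569 and TDF cells exposed in triplicate to compounds at 10 µM for 24 h at 37 °C, then imaged in six fields per well at ×10. Positional effects were smoothed out of HCC1569 values.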
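Further: TDF denotes transformed human dermal fibroblasts of mesenchymal origin.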

Going from `C=CC[C@H](N)C(=O)O` [L-allylglycine] to `CN[C@H](CC(=O)O)C(=O)O` [N-Methyl-D-aspartic acid], the cell number rises from 101 to 104.

Going from `Oc1ccc(O)cc1` [Hydroquinone] to `O=c1[nH]ccc2c(O)cccc12` [1,5-Isoquinolinediol], the cell number rises from 74.9 ± 1.1 to 100.

Compared with `Cc1cc(Nc2nc(NC(C)c3ccc(F)cc3)c(C#N)cc2F)n[nH]1` (centres undefined), `O=[N+]([O-])c1ccc(-c2nc(-c3ccc(F)cc3)c(-c3ccncc3)[nH]2)cc1` is higher in cell number: 51.8 for the first, 89.9 for the second.

First: Cn1c(=O)c2c(ncn2CC2OCCO2)n(C)c1=O [Doxofylline]
Second: CC(C)c1cccc(C(C)C)c1N1C(=O)c2ccc(O)cc2C1=O
The cell number of the first is higher: 103 for the first, 60.4 for the second.

First: O=C(O)c1cccnc1C(=O)O [Quinolinic acid]
Second: NC1(C(=O)O)CCc2cc(C(=O)O)ccc21 (centres undefined)
The cell number of the first is higher: 106 for the first, 101 for the second.

Going from `COc1c(O)cc2c(c1O)C1OC(CO)C(O)C(O)C1OC2=O` (centres undefined) [Bergenin] to `COc1cccc2oc(-c3ccccc3)cc(=O)c12` [5-Methoxyflavone], the cell number rises from 99 to 99.7.

Going from `N#CC(=C(N)Sc1ccc(N)cc1)c1ccccc1C(F)(F)F` to `Cl.Cl.OCCN1CCN(CCCN2c3ccccc3Sc3ccc(C(F)(F)F)cc32)CC1` [Fluphenazine.2HCl], the cell number falls from 102 to 95.6.

Going from `COc1ccc(CN2CCN(C(c3ccc(F)cc3)c3ccc(F)cc3)CC2)c(OC)c1OC` [Lomerizine] to `COc1ccc2cc1Oc1ccc(cc1)CC1c3cc(c(OC)cc3CCN1C)Oc1c(OC)c(OC)c(OC)c3c1C(C2)N(C)CC3` (centres undefined) [Hernandezine], the cell number falls from 102 to 93.5.

First: COc1cc2c(cc1-c1c(C)noc1C)ncc1[nH]c(=O)n([C@H](C)c3ccccn3)c12
Second: COc1cc2ncnc(Nc3ccc(Oc4ccccc4)cc3)c2cc1OC [Src Kinase Inhibitor I]
The cell number of the first is lower: 75 for the first, 88.6 for the second.

Compared with `CCCCCCC=CCCCCCCCCCC(=O)O` [11(Z)-Octadecenoic acid], `CCC=CCC=CCC=CCCCCCCCC(=O)O` [Linolenic acid] is higher in cell number: 99.8 for the first, 104 ± 3.3 for the second.

Going from `Fc1ccc(C2CCNCC2COc2ccc3c(c2)OCO3)cc1` (centres undefined) [Paroxetine] to `COc1ccc2c(c1)c(CC(=O)N1CCOCC1)c(C)n2C(=O)c1ccc(Cl)cc1` [Indomethacin morpholinylamide], the cell number rises from 97.7 to 105.

First: O=c1[nH]c2cc([N+](=O)[O-])c([N+](=O)[O-])cc2[nH]c1=O
Second: COc1ccc2c(c1)c(C1=C(c3c[nH]c4ccccc34)C(=O)NC1=O)cn2CCCN(C)C
The cell number of the first is higher: 105 for the first, 83.9 for the second.

Compared with `COC(=O)C1C2CC3c4[nH]c5cc(OC)ccc5c4CCN3CC2CC(OC(=O)c2cc(OC)c(OC)c(OC)c2)C1OC` (centres undefined) [Reserpine], `CCC(=O)OC1(C(=O)SCF)C(C)CC2C3CC(F)C4=CC(=O)C=CC4(C)C3(F)C(O)CC21C` (centres undefined) is lower in cell number: 99.2 for the first, 98.9 for the second.

First: CC(C)(C)C(=O)OCOC(=O)[C@@H]1N2C(=O)[C@@H](/N=C/N3CCCCCC3)[C@H]2SC1(C)C
Second: NS(=O)(=O)c1ccc(N2CCN(CC[C@@H]3OCCc4ccccc43)CC2)cc1
The cell number of the first is lower: 84.7 for the first, 101 for the second.

First: CC(C)(CO)Cc1cc(C(C)(C)C)c(O)c(C(C)(C)C)c1
Second: Cn1cnc2c(F)c(Nc3ccc(Br)cc3Cl)c(C(=O)NOCCO)cc21
The cell number of the first is lower: 102 for the first, 105 for the second.

Compared with `CCCCCC=CCC=CC=CC=CC(O)C(O)CCCC(=O)O` (centres undefined), `CCCCCN(C)CCC(O)(P(=O)(O)O)P(=O)(O)O` [Ibandronate] is higher in cell number: 99.8 for the first, 103 for the second.

Compared with `O.c1cnc2c(c1)ccc1cccnc12` [1,10-Phenanthroline monohydrate], `O=C1[N-]C(=O)C(c2ccccc2)(c2ccccc2)N1.[Na+]` [Phenytoin sodium] is higher in cell number: 77.2 for the first, 99.9 for the second.

First: CNC1(C)C2CCC(C2)C1(C)C.Cl (centres undefined) [Mecamylamine hydrochloride]
Second: CNCCC(Oc1ccccc1C)c1ccccc1 (centres undefined) [Tomoxetine]
The cell number of the first is higher: 106 for the first, 101 for the second.

Compared with `CC(Oc1c(Cl)cccc1Cl)C1=NCCN1.Cl` (centres undefined) [Lofexidine.HCl], `CC1C(=O)N=C2Nc3cccc(Cl)c3CN21` (centres undefined) [Quazinone] is higher in cell number: 98.9 for the first, 111 for the second.

With `CCCCCCCCCCCCCCCCCC(=O)NCC(COP(=O)([O-])OCC[N+](C)(C)C)OC` (racemic) [rac-2-Methoxy-3-octadecanamido-1-propylphosphocholine] the cell number was 101.
